Among the data in PubChem BioAssay AID1347084 (National Center for Advancing Translational Sciences (NCATS), 2019) are Potency and activity change, negative = inhibition values, retold here.

Molecules are shown by their SMILES. “And” between values parts separate entries of the source, which are not always exact repeats. Identical values can stand only once. Results filed as inconclusive are left out. The source made the active and inactive calls. Calls follow the shape of the full dose curve.

The nature of this test: qHTS for Inhibitors of the Functional Ribonucleoprotein Complex (vRNP) of Lymphocytic Choriomeningitis Arenaviruses (LCMV): LCMV Confirmatory Screen - GLuc reporter signal. To be noted: LCMV minigenome vRNP, Gaussia luciferase reporter; series mostly up to 53.9 µM. Background: In qHTS, concentration-response curves come from the screen itself.

For the compound `CCCCCC[C@H]1C(=O)O[C@H](C)[C@H](NC(=O)c2cccc(NC=O)c2O)C(=O)O[C@@H](C)[C@@H]1OC(=O)CC(C)C`, the Potency is 0.0343 µM (active).

On to `Cc1ccc2c(c1)C1CN(C)CCC1N2` (stereo not drawn), for which the Potency result is “inactive”.

`Cc1cc(N)c2ccccc2[n+]1CCCCCCCCCC[n+]1c(C)cc(N)c2ccccc21`: the Potency was 1.09 µM (active).

Consider `Clc1nccc2c1ccc1ccccc12`, for which the Potency result is “inactive”.

As to `CC(=O)OCC(=O)[C@@]12N=C(C)O[C@H]1C[C@H]1[C@@H]3CCC4=CC(=O)C=C[C@]4(C)[C@@H]3[C@@H](O)C[C@@]12C`, the Potency entry was “inactive”.

As for `COc1cccc(-c2ccc(NC(=O)C3=C(C(=O)O)CCC3)c(F)c2)c1`, the Potency was 3.85 µM (active).

As for `CCc1cncnc1N1CCN(Cc2nc3ccc(C(F)(F)F)cc3[nH]2)CC1`, the Potency was 4.44 µM (active).

In the case of `Fc1ccc(CNc2ncnc3ccc(F)cc23)cc1`, the Potency was 8.63 µM (active).

Turning to `CCCCC[C@H](O)/C=C/C=C/C/C=C\CCCC(=O)O`, the activity change, negative = inhibition is 4.12% [at 0.666 µM] (inactive).

For the compound `CN1CCN(C2=Nc3cc(Cl)ccc3Nc3ccccc32)CC1`, the Potency was 30.6 µM (active).

On to `CC1OC(=O)[C@@H](C(C)C)NC(=O)C(C(C)C)OC(=O)[C@H](C(C)C)NC(=O)C(C)OC(=O)[C@@H](C(C)C)NC(=O)C(C(C)C)OC(=O)[C@H](C(C)C)NC(=O)C(C)OC(=O)[C@@H](C(C)C)NC(=O)C(C(C)C)OC(=O)[C@H](C(C)C)NC1=O` (stereo partly drawn), for which the Potency is 0.153 µM (active).

Turning to `CCCCC/C(C=O)=C\c1ccccc1`, the Potency entry is “inactive”.

`Cc1ncc([N+](=O)[O-])n1CC(C)O` (stereo not drawn): the Potency result was “inactive”.

As to `COC(=O)c1nc(Cl)c(Cl)nc1N`, the Potency is 1.72 µM (active).

Turning to `C=C(C)[C@H]1Cc2c(ccc3c2O[C@@H]2COc4cc(OC)c(OC)cc4[C@@H]2C3=O)O1`, the Potency was 0.0544 µM (active).

`Nc1ccc([N+](=O)[O-])cc1O`: the Potency is 62.7 µM (active).

Consider `S=C(NCc1ccc2c(c1)OCO2)N1CCN(c2ncnc3c2oc2ccccc23)CC1`, for which the Potency was 2.22 µM (active).

As to `CC(O)(P(=O)(O)O)P(=O)(O)O`, the Potency entry is “inactive”.

`COc1ccc2c(c1OC)CN1CCc3cc4c(cc3C1C2)OCO4` (stereo not drawn): the Potency was 24.3 µM (active).

`COCCOC(=O)C1=C(C)NC(C)=C(C(=O)OC/C=C/c2ccccc2)C1c1cccc([N+](=O)[O-])c1` (stereo not drawn): the Potency was 21.7 µM (active).

In the case of `CCn1c(-c2nonc2N)nc2cnc(Oc3cccc(NC(=O)c4ccc(OCCN5CCOCC5)cc4)c3)cc21`, the Potency was 4.32 µM (active).

`CC[C@@]1([C@@H]2O[C@@H]([C@H]3O[C@@](O)(CO)[C@H](C)C[C@H]3C)C[C@H]2C)CC[C@H]([C@]2(C)CC[C@]3(C[C@H](O)[C@@H](C)[C@@H]([C@@H](C)[C@@H](OC)[C@H](C)C(=O)O)O3)O2)O1`: the Potency is 0.168 µM (active).

With `CCC(C)c1nccnc1OC` (stereo not drawn), the Potency result is “inactive”.

As for `CCN(CC)C(=O)N[C@@H]1C=C2c3cccc4[nH]cc(c34)C[C@@H]2N(C)C1`, the Potency entry was “inactive”.

Take `CCOC(=O)OCC/C(SC(=O)OCC)=C(\C)N(C=O)Cc1cnc(C)nc1N`: the Potency entry is “inactive”.

Take `CC1=C(C)C(=O)C(CCCCC#CCCCC#CCO)=C(C)C1=O`: the Potency is 19.3 µM (active).

In the case of `CCC[C@H](N[C@@H](C)C(=O)N1[C@@H]2CCCC[C@H]2C[C@H]1C(=O)O)C(=O)OCC`, the Potency result is “inactive”.

For `CCCCCN=C(N)N/N=C/c1c[nH]c2ccc(OC)cc12`, the Potency is 9.68 µM (active).

With `O=C1c2ccccc2-n2c1nc1ccccc1c2=O`, the Potency is 1.22 µM (active).

Regarding `CC(C)=CCC/C(C)=C/CC/C(C)=C/CC[C@]1(C)CCc2c(C)c(O)c(C)c(C)c2O1`, the activity change, negative = inhibition is -18.6% [at 6 µM] (inactive).

With `Cn1cc(-c2ccncc2)c(-c2ccc(OCc3ccc4ccccc4n3)cc2)n1`, the Potency is 24.3 µM (active).

Turning to `COc1ccc(Cc2nccc3cc(OC)c(OC)cc23)cc1OC`, the Potency was 1.93 µM (active) and 3.43 µM (active).

`CCC1OC2(C)C(O)C(/C=C/C=C/C=C/c3oc(=O)cc(OC)c3C)OC1(C)C2OC(C)=O` (stereo not drawn): the Potency is 0.109 µM (active).

On to `CC(O)C(O)[C@H]1CNc2nc(N)[nH]c(=O)c2N1` (stereo partly drawn), for which the Potency entry is “inactive”.

For the compound `CC(C)(C)C1CCC(CC2=C(O)c3ccccc3C(=O)C2=O)CC1` (stereo not drawn), the Potency was 6.11 µM (active).

Turning to `CO/C=C(/C(=O)OC)c1ccccc1Oc1cc(Oc2ccccc2C#N)ncn1`, the Potency is 4.98 µM (active).

With `O=C(Nc1ccc([N+](=O)[O-])cc1Cl)c1cc(Cl)ccc1O`, the Potency is 0.863 µM (active).

`Cc1cc2c(C(C)C)c(O)c(O)c(C=O)c2c(O)c1-c1c(C)cc2c(C(C)C)c(O)c(O)c(C=O)c2c1O`: the Potency is 6.11 µM (active).
